According to PubChem BioAssay (NCATS):
Results filed as inconclusive are left out. Active and inactive are the calls of the source. The call rests on the fitted dose curve; in most records, active means well fitted inhibition curve with a large enough effect; inconclusive means small, poorly fitted or top-dose-only effect; inactive means no such curve, though single readings can be large or run the other way.

Test: qHTS assay for measurement of the activity of small molecule inhibitors on Zika virus induced Caspase-3 activity in human iPSC derived neural progenitor cells (hNPCs) (AID 1224857); further: nearly all actives have a fitted effect of over 65% in size
Details: hNPCs ZIKV-induced caspase-3/7, Caspase-Glo luminescence, 6 h; series mostly up to 45.7 µM; activity change, negative = inhibition: at the top concentration
From the text: National Center for Advancing Translational Sciences [NCATS]
Johns Hopkins University School of Medicine
Increase in the Caspase-3 activity indicates an activation of apoptosis cell death pathway caused by Zika virus infection in certain types of neuronal cells including human neural progenitor cells (hNPCs), astrocytes, and astrocytoma cell line (SNB-19). This cell-based caspase-3 activity assay measures the increased caspase-3 activity in the human iPSC derived neural progenitor cells (hNPCs) after a 6-hour Zika virus infection with a luminescence readout. A decrease in the luminescence signal in this assay by small molecule treatment indicates an inhibitory effect of that small molecule on the Zika virus induced caspase-3 activity that may correlate with its effect on reduction of Zika virus caused cell death.
The medium for hNPCs consists of DMEM/F12, N2 supplement (ThermoFisher, Cat.# 17502048), NEAA (ThermoFisher, Cat. # 11140050), 2 ug/ml heparin, 2 uM cyclopamine, and B27 (ThermoFisher, Cat. # 17504044). A Caspase-Glo 3/7 assay kit (catalog number G8092; Promega, Madison, WI) was used to detect caspase-3 activity induced by Zika virus infection in human cells. The reagent mixture was reconstituted as described in the protocol from the manufacturer. Polystyrene tissue culture treated and PDL coated white plates were obtained from Greiner Bio-One (Monroe, NC). Cells were seeded in 384- or 1536-well assay plates and cultured at 37 C with 5% CO2 for 16 to 20 hours. The typical cell seeding density in the 1536-well plate assay is 350 cells/well in 3 ul medium for hNPCs in tissue culture treated plates. Compounds were added to cells and incubated for one hour before addition of ZIKV solution to cells (2 FFU/cell). After incubation at 37 C with 5% CO2 for 6 hours, the reagent mixture of Caspase-Glo 3/7 assay kit was added to each well, followed by incubation at room temperature for 30 minutes. The luminescence intensity of the assay plates was measured using a ViewLux plate reader (PerkinElmer). Data were normalized by using the cell-containing wells without ZIKV as a negative control (0% induction of caspase 3/7 activity) and wells containing ZIKV infected cells (Caspase-3 activity induced) as a positive control (100% induction of caspase 3 activity). The percentage inhibitions of the increased Caspase-3 activity by small molecule inhibitors were then calculated.
Potency means the concentration at half of the fitted maximal effect.

Question: For C[C@H](c1ccc(F)cc1CCCC(=O)O)N(c1cc(F)ccc1F)S(=O)(=O)c1ccc(Cl)cc1, which “activity change, negative = inhibition” value is on record?
Answer: The value was 85.4% (inactive).

Question: Which “activity change, negative = inhibition” value does the source give for COc1cccc(OC)c1-c1cc(C(=O)NC2(C(=O)O)C3CC4CC(C3)CC2C4)nn1-c1ccnc2cc(Cl)ccc12 (stereo not given) here?
Answer: Its value is 6.23% (inactive).

Question: For CCCCC(F)(F)[C@@]1(O)CC[C@H]2[C@H](CC(=O)[C@@H]2CCCCCCC(=O)O)O1, which “activity change, negative = inhibition” value is on record?
Answer: The value was -9.31% (inactive).

Question: For COC(=O)[C@H](c1ccccc1Cl)N1CCc2sccc2C1, which “activity change, negative = inhibition” value is on record?
Answer: Its value is 77.4% (inactive).

Question: With Cc1cn([C@@H]2C[C@@H](O)[C@H](CO)O2)c(=O)[nH]c1=O as the compound, how does the “activity change, negative = inhibition” value read?
Answer: Its value is -5.74% (inactive).

Question: With CN(C(Cc1ccc(OS(=O)(=O)c2cccc3cnccc23)cc1)C(=O)N1CCN(c2ccccc2)CC1)S(=O)(=O)c1cccc2cnccc12 (stereo not given) as the compound, how does the “activity change, negative = inhibition” value read?
Answer: The value was 20% (inactive).

Question: With Cc1cccc2c1CC[C@H](CN1CCC(c3c(Cl)cccc3Cl)CC1)C[C@@H]2O as the compound, how does the “activity change, negative = inhibition” value read?
Answer: Its value is 46.7% (inactive).

Question: For Cc1cc(OCCCS(C)(=O)=O)cc(C)c1-c1cccc(COc2ccc3c(c2)OC[C@H]3CC(=O)O)c1, which “activity change, negative = inhibition” value is on record?
Answer: The value was 53.8% (inactive).

Question: Which “activity change, negative = inhibition” value does the source give for CC(C)c1c(C(=O)Nc2ccccc2)c(-c2ccccc2)c(-c2ccc(F)cc2)n1CC[C@H](O)C[C@@H](O)CC(=O)O here?
Answer: Its value is 5.49% (inactive).

Question: For CC(=O)O[C@]1(C(C)=O)CC[C@H]2[C@@H]3C=C(Cl)C4=CC(=O)[C@@H]5C[C@H]5[C@]4(C)[C@@H]3CC[C@@]21C, which “activity change, negative = inhibition” value is on record?
Answer: Its value is 27.2% (inactive).

Question: For CCC=CC[C@H]1C(=O)CC[C@@H]1CC(=O)OC, which “activity change, negative = inhibition” value is on record?
Answer: The value was 0.818% (inactive).

Question: Which “activity change, negative = inhibition” value does the source give for C[C@@H](O)[C@H]1C(=O)N2C(C(=O)OCOC(=O)C(C)(C)C)=C(SC3CN(C4=NCCS4)C3)[C@H](C)[C@H]12 here?
Answer: Its value is -11.3% (inactive).

Question: For CCC[C@H](N[C@@H](C)C(=O)N1[C@@H]2CCCC[C@H]2C[C@H]1C(=O)O)C(=O)OCC, which “activity change, negative = inhibition” value is on record?
Answer: The value was 19.7% (inactive).

Question: With CNC(=O)c1cc(COc2nnc(Nc3ccc(Cl)cc3)c3ccoc23)ccn1 as the compound, how does the “activity change, negative = inhibition” value read?
Answer: Its value is -6.92% (inactive).

Question: For O=C(O)c1nc(=O)[nH]c(=O)[nH]1, which “activity change, negative = inhibition” value is on record?
Answer: Its value is -24.3% [at 20.5 µM] (inactive).

Question: With N#Cc1ccc(Oc2ccc3c(c2)COB3O)cc1 as the compound, how does the “activity change, negative = inhibition” value read?
Answer: The value was 22% (inactive).

Question: With COc1cc2c(cc1OC)CC(=O)N(CCCN(C)C[C@H]1Cc3cc(OC)c(OC)cc31)CC2 as the compound, how does the “activity change, negative = inhibition” value read?
Answer: The value was -2.21% (inactive).

Question: For O=C(Nc1cccc2c(=O)cc(-c3nn[nH]n3)oc12)c1ccc(OCCCCc2ccccc2)cc1, which “activity change, negative = inhibition” value is on record?
Answer: The value was 6.48% (inactive).

Question: For CN1N=C(N)c2cn([C@@H]3O[C@H](COP(=O)(O)O)[C@@H](O)[C@@H]3O)c3ncnc1c23, which “activity change, negative = inhibition” value is on record?
Answer: Its value is 249% (inactive).

Question: Which “activity change, negative = inhibition” value does the source give for CC(C)(OCc1nn(Cc2ccccc2)c2ccccc12)C(=O)O here?
Answer: The value was 16.5% (inactive).

Question: Which “activity change, negative = inhibition” value does the source give for C#C[C@]1(O)CC[C@H]2[C@H]3CCc4cc(OC)ccc4[C@H]3CC[C@@]21C here?
Answer: Its value is 14.8% (inactive).

Question: With CN1[C@H]2CC[C@H]1CC(OC(=O)c1c[nH]c3ccccc13)C2 (stereo not given in full) as the compound, how does the “activity change, negative = inhibition” value read?
Answer: The value was 49.8% (inactive).

Question: With Clc1ccc(COC(Cn2ccnc2)c2ccc(Cl)cc2Cl)c(Cl)c1 (stereo not given) as the compound, how does the “activity change, negative = inhibition” value read?
Answer: Its value is 8.08% (inactive).

Question: With Cc1ccc(NC(=O)Nc2cc(C(F)(F)F)ccc2F)cc1Nc1ccc2c(c1)NC(=O)C2=Cc1ccc[nH]1 as the compound, how does the “activity change, negative = inhibition” value read?
Answer: The value was -7.43% (inactive).

Question: For Cc1nc(C(=O)NCC(=O)O)c(O)c2ccc(Oc3ccccc3)cc12, which “activity change, negative = inhibition” value is on record?
Answer: The value was 57.8% (inactive).

Question: With Cc1csc(-c2nnc(Nc3ccc(Oc4ncccc4-c4ccnc(N)n4)cc3)c3ccccc23)c1 as the compound, how does the “activity change, negative = inhibition” value read?
Answer: Its value is 43.7% (inactive).

Question: Which “activity change, negative = inhibition” value does the source give for CCCCC[C@H](O)C=C[C@H]1[C@H](O)CC(=O)[C@H]1CCCCCCC(=O)O here?
Answer: Its value is -19.3% (inactive).

Question: Which “activity change, negative = inhibition” value does the source give for CCC[C@H](Nc1nc(-c2ccc(NC(=O)NCC)c(OC)c2)ncc1C)c1cccnc1 here?
Answer: Its value is 1.02% (inactive).

Question: With Cc1ccc2c(=O)c3cccc(CC(=O)O)c3oc2c1C as the compound, how does the “activity change, negative = inhibition” value read?
Answer: Its value is -6.51% (inactive).

Question: With CC(NCCc1ccc(O)cc1)C(O)c1ccc(O)cc1 (stereo not given) as the compound, how does the “activity change, negative = inhibition” value read?
Answer: Its value is 9.6% (inactive).

Question: For CCN1CCC(n2cc(CNc3cc(Cl)c4ncc(C#N)c(Nc5ccc(F)c(Cl)c5)c4c3)nn2)CC1, which Potency is on record?
Answer: The Potency was 18.7 µM (active).

Question: With Cc1nc(NC(=O)N2CCC[C@@H]2C(N)=O)sc1-c1csc(C(C)(C)C)n1 as the compound, how does the “activity change, negative = inhibition” value read?
Answer: Its value is 21.5% (inactive).

Question: For COC(=O)Nc1ccc(-c2nc(N3CCOCC3)c3cnn(C4CCN(C(=O)OC)CC4)c3n2)cc1, which “activity change, negative = inhibition” value is on record?
Answer: The value was 15.5% (inactive).

Question: With C[C@@H](NC(=O)c1ncnc(N)c1Cl)c1ncc(C(=O)Nc2cc(C(F)(F)F)c(Cl)cn2)s1 as the compound, how does the “activity change, negative = inhibition” value read?
Answer: Its value is 18.3% (inactive).

Question: With CCCCCCCCCCCCCCCC(=O)O[C@H]1[C@@H](O)[C@@H](O)[C@@H]([C@H](NC(=O)[C@@H]2C[C@@H](CCC)CN2C)[C@H](C)Cl)O[C@@H]1SC as the compound, how does the “activity change, negative = inhibition” value read?
Answer: The value was -13.6% (inactive).

Question: For NC(N)=Nc1nc(CSCCC(N)=NS(N)(=O)=O)cs1, which “activity change, negative = inhibition” value is on record?
Answer: Its value is 25.5% (inactive).

Question: For CC(C)(CO)[C@@H](O)C(=O)NCCC(=O)O, which “activity change, negative = inhibition” value is on record?
Answer: Its value is 18.3% (inactive).

Question: For OC[C@H]1O[C@@H](Oc2ccc(O)cc2)[C@H](O)[C@@H](O)[C@H]1O, which “activity change, negative = inhibition” value is on record?
Answer: Its value is 5.81% (inactive).

Question: For CCCCC[C@H](O)C=C[C@H]1[C@H](O)CC(=O)[C@H]1CC=CCCCC(=O)O, which “activity change, negative = inhibition” value is on record?
Answer: Its value is -22.9% (inactive).

Question: With CC=C1C2C=C(C)CC1(N)c1ccc(=O)[nH]c1C2 (stereo not given) as the compound, how does the “activity change, negative = inhibition” value read?
Answer: Its value is 17.8% (inactive).
